# From paper PMC12215968
# Target: SERBP1 (UniProt Q8NC51)
# Assay: cross-linking mass spectrometry
# Settings: TSTO, in cells
# YWHAB, P31946, sequence (P31946 whole entry): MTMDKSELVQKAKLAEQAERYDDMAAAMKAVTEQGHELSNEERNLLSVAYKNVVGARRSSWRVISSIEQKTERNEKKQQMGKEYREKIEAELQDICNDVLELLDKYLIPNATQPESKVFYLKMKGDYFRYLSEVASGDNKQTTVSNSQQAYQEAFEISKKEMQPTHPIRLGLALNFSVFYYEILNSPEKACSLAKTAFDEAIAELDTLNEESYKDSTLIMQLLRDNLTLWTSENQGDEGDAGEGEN
# YWHAG, P61981, sequence (P61981 whole entry): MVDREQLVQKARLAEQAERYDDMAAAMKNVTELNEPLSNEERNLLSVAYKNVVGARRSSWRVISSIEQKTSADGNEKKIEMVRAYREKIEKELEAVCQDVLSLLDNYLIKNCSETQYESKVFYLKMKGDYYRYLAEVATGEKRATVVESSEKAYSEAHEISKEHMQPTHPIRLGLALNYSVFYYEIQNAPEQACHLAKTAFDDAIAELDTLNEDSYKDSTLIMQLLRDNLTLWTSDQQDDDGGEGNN
# YWHAQ, P27348, sequence (P27348 whole entry): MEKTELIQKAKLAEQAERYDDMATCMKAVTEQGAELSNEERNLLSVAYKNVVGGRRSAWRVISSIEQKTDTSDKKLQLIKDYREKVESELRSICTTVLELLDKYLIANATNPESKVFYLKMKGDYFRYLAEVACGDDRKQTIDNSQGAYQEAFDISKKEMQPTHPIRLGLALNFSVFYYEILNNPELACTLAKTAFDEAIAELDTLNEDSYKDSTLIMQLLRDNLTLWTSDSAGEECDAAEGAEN
row,Substance,cross-linked residues
1,"RPL34, P49207",K115 - K37
2,"RPL23A, P62750",K30 - K68
3,"RPS15, P62841",K58 - K327
4,"RPS28, P62857",K16 - K140
5,"RPS3, P23396",K108 - K236
6,"RPS10, P46783",K107 - K299

# Target: YWHAE (UniProt P62258)
# Assay: cross-linking mass spectrometry
# Settings: TSTO, in cells
# YWHAE, sequence (P62258 whole entry): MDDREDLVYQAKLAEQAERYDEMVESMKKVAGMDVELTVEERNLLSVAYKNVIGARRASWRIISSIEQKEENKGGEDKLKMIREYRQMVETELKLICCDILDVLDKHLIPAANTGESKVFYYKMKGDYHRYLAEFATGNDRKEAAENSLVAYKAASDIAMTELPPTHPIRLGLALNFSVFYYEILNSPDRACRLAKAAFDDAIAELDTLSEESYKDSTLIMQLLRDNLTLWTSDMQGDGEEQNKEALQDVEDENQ
row,Substance,cross-linked residues
1,"YWHAQ, P27348",K68 - K12
2,"YWHAG, P61981",K69 - K12
3,"YWHAB, P31946",K70 - K12
